Among all 3,400 compounds or so, about 840 (25%) were called active. Roughly 11% stayed inconclusive and do not appear here. Not all results are given here. Results with a measured potency or affinity are listed apart. A number with no mark means an inactive call.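 Rule for the calls: active = fitted half-maximal concentration of signal decrease at or below twice the sample's top tested concentration; inconclusive = flat curve between -70 and -30 percent, or poor fit; inactive = flat within 30 percent, signal rise, or potency above limit.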

This note sets out measurements from PubChem BioAssay AID1259418 (Broad Institute, 2018).

The assay in a line: inhibitors of Toxoplasma growth in IFN-γ-primed HeLa – cell-based, ME49Luc, luciferase, 72 h, dose response (AID 1259418). The conditions noted are these: T. gondii ME49Luc in IFN-y HeLa, active compounds read low, -100% = high-dose IFN-γ control wells; at 19.5 µM unless noted.
For `CCc1ccc(-c2noc(-c3nnn(Cc4nc(-c5ccc(C)cc5)oc4C)c3C)n2)cc1`, the max activity was 8.04% [at 0.68 µM]. As for `COc1ccc(OC)c(S(=O)(=O)Nc2ccc(-c3nc(-c4ccc(C)c(C)c4)co3)cc2)c1`, the figure is 20.8% [at 1.35 µM]; as for `Cc1ccc(-c2nc(Cn3nnc(-c4nc(-c5ccc(C)c(C)c5)no4)c3C)c(C)o2)cc1`, -11% [at 2.6 µM]; as for `Cc1ccc(NC(=O)N2CCN(Cc3nc(-c4ccccc4C)oc3C)CC2)cc1Cl`, 14% [at 1.35 µM]. As for `O=C(NCCc1csc(-c2ccccc2)n1)[C@H]1CCCN1C(=O)c1ccc(F)c(F)c1`, the figure is 13.1% [at 0.16 µM]; as for `CCc1ccc(NC(=O)N2CCc3nc(-c4ccc(OC)c(OC)c4)sc3C2)cc1`, 7.81% [at 0.16 µM]; as for `O=C1CCc2cc(NC(=O)c3cccnc3)ccc2N1`, 9.01% [at 1.35 µM]. As for `Cc1ccc(-c2coc(-c3ccc(NC(=O)c4c(F)cccc4F)cc3)n2)cc1`, the figure is 20.4% [at 5 µM]; as for `Cc1ccc(-c2nc3c(s2)CN(S(=O)(=O)c2ccc(F)cc2)CC3)cc1`, 8.68% [at 10 µM]. `CCc1nc(OCC(=O)Nc2ccc(C(C)C)cc2)c2ccccc2n1`: the max activity is 25.6% [at 10 µM]. As for `COc1ccc(-c2nc(Nc3ccccc3Cl)c3ccccc3n2)cc1`, the figure is -9.71% [at 0.35 µM]; as for `COc1cccc(CNC(=O)Nc2ccc(-c3nc(-c4ccccc4)co3)cc2)c1`, 78.4%; as for `Cc1cccc(-c2nc(Cn3nnc(-c4nc(-c5ccccc5Br)no4)c3C)c(C)o2)c1`, 9.01% [at 2.6 µM]. As for `CCCCNC(=O)CCC1N=C2c3ccccc3N=C(SCc3ccc(C)cc3)N2C1=O` (configuration not stated), the figure is 25.3% [at 2.6 µM]; as for `CN(C)c1cccc(C(=O)N2CCC3(CC2)Nc2ccc(Cl)cc2-n2cccc23)c1`, -25.9% [at 10 µM]. As for `Cc1nc(OCC(=O)Nc2cc(Cl)ccc2Cl)c2ccccc2n1`, the figure is 20.7% [at 0.68 µM]; as for `CCCc1ccc(S(=O)(=O)Nc2ccc(-c3nc(-c4ccc(C)cc4C)co3)cc2)cc1`, -16.7% [at 0.16 µM]; as for `Cc1ccc(-c2coc(-c3ccc(NS(=O)(=O)c4ccc(C(C)C)cc4)cc3)n2)c(C)c1`, -13.7%. For `Cc1ccc(-c2coc(-c3ccc(NS(=O)(=O)c4ccc(N5CCCC5=O)cc4)cc3)n2)c(C)c1`, the max activity is -11% [at 0.68 µM]. As for `COc1ccc(S(=O)(=O)Nc2ccc(-c3nc(-c4ccc(C)cc4C)co3)cc2)cc1`, the figure is 26.2% [at 5 µM]. As for `Cc1ccc(-c2coc(-c3ccc(NS(=O)(=O)c4ccc(C(C)(C)C)cc4)cc3)n2)c(C)c1`, the figure is -14.9%; as for `Cc1ccc(-c2coc(-c3ccc(NS(=O)(=O)c4cccc(Cl)c4)cc3)n2)c(C)c1`, -22.9%; as for `Cc1ccc(S(=O)(=O)Nc2ccc(-c3nc(-c4ccc(C)cc4C)co3)cc2)cc1`, 12.9% [at 0.16 µM]. As for `Cc1ccc(-c2coc(-c3ccc(NS(=O)(=O)c4cccc(Cl)c4C)cc3)n2)c(C)c1`, the figure is 16.4% [at 2.6 µM]; as for `Cc1nc(OCC(=O)Nc2ccccc2Br)c2ccccc2n1`, 28.1% [at 0.16 µM]; as for `Cc1ccc(C)c(-c2nc(CN3CCc4c(sc5c4CCCC5)C3c3ccccc3)c(C)o2)c1` (configuration not stated), 15.8%. With `COc1ccccc1-c1nc(Cn2nnc(-c3nc(-c4ccc5c(c4)OCO5)no3)c2C)c(C)o1`, the max activity is 8.21% [at 0.35 µM]. As for `O=C(Nc1ccc(-c2nc(-c3ccccc3)co2)cc1)Nc1cccc(Cl)c1`, the figure is 19.9% [at 0.16 µM]; as for `O=C(c1cccnc1)N1CCC2(CC1)Nc1ccc(Cl)cc1-n1cccc12`, -27.3% [at 0.16 µM]; as for `CCOc1ccc(N2CC(NC(=O)C(=O)c3c[nH]c4ccccc34)CC2=O)cc1` (configuration not stated), 10.2% [at 10 µM]. In the case of `O=C(NC1CC(=O)N(c2ccc(Cl)cc2)C1)C(=O)c1c[nH]c2ccccc12` (configuration not stated), the max activity is 22.9% [at 2.6 µM]. As for `O=C(Nc1ccc(-c2nc(-c3ccccc3)co2)cc1)Nc1ccc(Br)cc1F`, the figure is 58.9% [at 10 µM]; as for `Cc1ccc(Cn2c(=O)c3nn(C)cc3n3c(=O)n(Cc4nc(-c5ccc(C)cc5)oc4C)nc23)cc1`, 11.5% [at 2.6 µM]. `Cc1oc(-c2ccccc2)nc1Cn1nc2n(Cc3ccc(F)cc3)c(=O)c3nn(C)cc3n2c1=O`: the max activity was 15.8%. As for `Cc1cccc(NC(=O)Nc2ccc(-c3nc(-c4ccccc4)co3)cc2)c1`, the figure is 16.2% [at 0.16 µM]. As for `CN1C(=O)CCc2cc(NC(=O)CC3CCCCC3)ccc21`, the figure is 8.53%; as for `CN1C(=O)c2cc(NC(=O)c3cccc(F)c3)ccc2OC[C@@H]2O[C@@H](CC(=O)NCC3CCCCC3)CC[C@@H]21`, -24.1%. Consider `COc1ccc(-c2nc(Nc3cccc(Cl)c3)c3ccccc3n2)cc1`, for which the max activity is 22.1% [at 0.35 µM]. `CCN(CC)C(=O)C1Cn2ccnc2C2(CCN(CC(C)C)CC2)O1` (configuration not stated): the max activity was 37.9%.

Take `O=C(NCCc1csc(-c2ccccc2)n1)C1CCN(C(=O)Cc2cccs2)CC1`: the max activity is 5.42% [at 0.35 µM].

As for `Cn1nnc2c(NCCSc3c[nH]c4ccccc34)ncnc21`, the max activity was 5.75% [at 0.16 µM]. As for `CN1C(=O)CCc2cc(NC(=O)C3CCCC3)ccc21`, the figure is 11.7%. As for `O=C1CCc2cc(NC(=O)C3CC3)ccc2N1`, the figure is -5.5% [at 5 µM].

Consider `CC(C)N1CCC(c2ccnc3c(C(=O)N4CCCN(C)CC4)ncn23)CC1`, for which the max activity was 39%. As for `Cc1ccc(S(=O)(=O)N2CCC3(CC2)NCCN=C3NCc2cccc(F)c2)cc1C`, the figure is 6.41% [at 5 µM]. As to `Cc1ccc(S(=O)(=O)N2CCC3(CC2)NCCN=C3NCc2ccc(F)c(Cl)c2)c(C)c1`, the max activity is 14% [at 5 µM]. As for `COc1ccccc1CCC(=O)N1CCC[C@@H]1C(=O)NCCc1csc(-c2ccccc2)n1`, the figure is -10.5%.
